Values joined by “and” are separate entries in the source; they are usually repeats but may differ in a detail not shown here. Identical values can stand only once. Results filed as inconclusive are left out. Active and inactive are the calls of the source. Unless noted, calls follow the shape of the full dose curve.
Key:
[1] = molecular target: Ubiquitin carboxyl-terminal hydrolase 1 (Homo sapiens) (UniProt O94782); test: Inhibitors of USP1/UAF1: Pilot qHTS (AID 504865; active = well fitted inhibition curve with a large enough effect;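 also: rhodamine fluorescence freed from ubiquitin-rhodamine substrate followed over time; top concentration of the series differs between compounds; % is scaled to controls: 0 for no effect and ±100 for the full control effect; nearly all actives have a fitted effect of over 35% in size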)
Chain of Ubiquitin carboxyl-terminal hydrolase 1 (Homo sapiens) (O94782 whole entry, looked up): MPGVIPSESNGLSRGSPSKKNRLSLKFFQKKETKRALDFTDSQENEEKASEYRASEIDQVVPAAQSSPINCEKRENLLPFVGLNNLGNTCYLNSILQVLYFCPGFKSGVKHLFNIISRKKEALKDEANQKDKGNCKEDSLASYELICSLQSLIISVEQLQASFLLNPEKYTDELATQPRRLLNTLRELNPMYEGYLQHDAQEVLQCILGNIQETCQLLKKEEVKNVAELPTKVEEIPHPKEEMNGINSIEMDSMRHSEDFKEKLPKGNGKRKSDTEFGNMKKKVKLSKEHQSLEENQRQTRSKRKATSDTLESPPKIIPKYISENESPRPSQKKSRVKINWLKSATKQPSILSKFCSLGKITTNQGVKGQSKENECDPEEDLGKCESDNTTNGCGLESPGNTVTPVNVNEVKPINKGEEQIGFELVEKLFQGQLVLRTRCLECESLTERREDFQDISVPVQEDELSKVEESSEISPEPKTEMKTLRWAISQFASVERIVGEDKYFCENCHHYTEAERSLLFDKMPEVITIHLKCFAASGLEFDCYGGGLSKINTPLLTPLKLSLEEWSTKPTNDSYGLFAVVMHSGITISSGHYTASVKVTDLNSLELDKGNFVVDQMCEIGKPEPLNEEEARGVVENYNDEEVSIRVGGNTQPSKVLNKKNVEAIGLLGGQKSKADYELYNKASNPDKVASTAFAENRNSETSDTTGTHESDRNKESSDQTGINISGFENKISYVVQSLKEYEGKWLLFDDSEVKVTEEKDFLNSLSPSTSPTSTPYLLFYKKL
Summary of the method: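 In 50mM HEPES pH 7.8 containing 0.5mM EDTA, 1mM TCEP, 0.1 mg/ml BSA and 0.01% Tween-20, 1nM USP1/UAF1 is exposed to compound for 15 min, then Ub-Rho (150nM final) is added and fluorescence is read over time.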

[2] = molecular target: Bile acid receptor (Homo sapiens) (UniProt Q96RI1); test: qHTS assay for small molecule antagonists of farnesoid X receptor signaling (AID 588526); also: % is scaled to controls: 0 for no effect and ±100 for the full control effect
Chain of Bile acid receptor (Homo sapiens) (Q96RI1 whole entry, looked up): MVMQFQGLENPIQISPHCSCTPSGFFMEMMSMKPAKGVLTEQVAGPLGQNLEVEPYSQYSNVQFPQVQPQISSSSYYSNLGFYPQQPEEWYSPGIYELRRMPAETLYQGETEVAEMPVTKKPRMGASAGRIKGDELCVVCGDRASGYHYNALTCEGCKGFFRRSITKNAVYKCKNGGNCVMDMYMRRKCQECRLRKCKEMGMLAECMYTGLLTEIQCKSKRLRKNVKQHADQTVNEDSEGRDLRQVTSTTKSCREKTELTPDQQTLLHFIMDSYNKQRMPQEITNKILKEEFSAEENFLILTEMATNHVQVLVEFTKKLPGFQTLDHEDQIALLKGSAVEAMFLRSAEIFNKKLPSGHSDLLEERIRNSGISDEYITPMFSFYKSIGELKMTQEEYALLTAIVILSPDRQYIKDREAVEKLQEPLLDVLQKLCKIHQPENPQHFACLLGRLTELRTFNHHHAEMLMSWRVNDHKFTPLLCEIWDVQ
Summary of the method: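 Beta-lactamase reporter antagonist mode: HEK293T FXR-UAS-bla cells, titrated compound, CDCA stimulation, 16 h 37 C, CCF4 dye 2 h RT. Data normalized to CDCA 50 uM and DMSO; Hill-fit IC50.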

[3] = molecular target: Glucocorticoid receptor (Homo sapiens) (UniProt P04150); test: qHTS assay for small molecule agonists of glucocorticoid receptor signaling (AID 588532; active = well fitted curve in the direction sought with a large enough effect in the signal ratio, with a control signal flat; the % refers to the signal ratio;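 also: 100% = dexamethasone at 0.1 µM and 0% = DMSO only wells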); conditions: HeLa MMTV-bla, beta-lactamase ratio, agonist, 18 h; stronger effect = higher value; percent of dexamethasone control, DMSO zero
Chain of Glucocorticoid receptor (Homo sapiens) (P04150 whole entry, looked up): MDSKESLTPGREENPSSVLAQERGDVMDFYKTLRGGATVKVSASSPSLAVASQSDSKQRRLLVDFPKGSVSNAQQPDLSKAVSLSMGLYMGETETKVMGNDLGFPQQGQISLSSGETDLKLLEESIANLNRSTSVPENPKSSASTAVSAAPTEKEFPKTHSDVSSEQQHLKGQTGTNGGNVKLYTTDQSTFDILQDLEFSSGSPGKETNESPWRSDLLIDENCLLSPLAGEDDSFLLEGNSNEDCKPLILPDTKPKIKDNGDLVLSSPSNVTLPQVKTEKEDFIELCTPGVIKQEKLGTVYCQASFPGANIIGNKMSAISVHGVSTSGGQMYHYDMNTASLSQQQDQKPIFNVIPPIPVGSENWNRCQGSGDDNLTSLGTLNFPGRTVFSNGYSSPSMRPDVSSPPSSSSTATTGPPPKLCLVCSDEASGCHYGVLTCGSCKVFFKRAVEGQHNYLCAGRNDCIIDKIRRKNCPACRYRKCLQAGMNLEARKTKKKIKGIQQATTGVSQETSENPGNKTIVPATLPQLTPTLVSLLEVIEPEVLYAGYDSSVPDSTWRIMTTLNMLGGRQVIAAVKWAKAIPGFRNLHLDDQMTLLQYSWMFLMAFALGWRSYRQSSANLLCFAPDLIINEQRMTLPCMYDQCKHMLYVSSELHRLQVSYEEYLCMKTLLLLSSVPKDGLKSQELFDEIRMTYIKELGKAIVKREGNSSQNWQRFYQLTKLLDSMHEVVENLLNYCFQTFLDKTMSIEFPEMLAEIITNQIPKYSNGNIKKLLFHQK
Summary of the method: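 Quantitative HTS using CellSensor MMTV-bla HeLa cells in charcoal/dextran-treated serum; compounds tested up to 92 uM. After 18 h at 37 C, CCF4 dye reported reporter induction.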

[4] = molecular target: Glucocorticoid receptor (Homo sapiens) (UniProt P04150); test: qHTS assay for small molecule antagonists of glucocorticoid receptor signaling (AID 588533; active = well fitted inhibition curve with a large enough effect in the signal ratio, with a control signal flat, not every such curve was filed as active; the % refers to the signal ratio;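 also: cells stimulated with 2 nM dexamethasone as agonist; % is scaled to controls: 0 for no effect and ±100 for the full control effect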)
Summary of the method: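 Antagonist-mode qHTS: compound titrations added to GRE-bla HeLa cells, then dexamethasone 2 nM final; 18 h, 37 C. CCF4 FRET fluorescence normalized to dexamethasone and DMSO; IC50 from Hill fit.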

[5] = molecular target: Vitamin D3 receptor (Homo sapiens) (UniProt P11473); test: qHTS assay for small molecule antagonists of vitamin D receptor signaling (AID 588541);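 also: receptor activated by calcitriol during compound treatment; series mostly up to about 77 µM; % is scaled to controls: 0 for no effect and ±100 for the full control effect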
Chain of Vitamin D3 receptor (Homo sapiens) (P11473 whole entry, looked up): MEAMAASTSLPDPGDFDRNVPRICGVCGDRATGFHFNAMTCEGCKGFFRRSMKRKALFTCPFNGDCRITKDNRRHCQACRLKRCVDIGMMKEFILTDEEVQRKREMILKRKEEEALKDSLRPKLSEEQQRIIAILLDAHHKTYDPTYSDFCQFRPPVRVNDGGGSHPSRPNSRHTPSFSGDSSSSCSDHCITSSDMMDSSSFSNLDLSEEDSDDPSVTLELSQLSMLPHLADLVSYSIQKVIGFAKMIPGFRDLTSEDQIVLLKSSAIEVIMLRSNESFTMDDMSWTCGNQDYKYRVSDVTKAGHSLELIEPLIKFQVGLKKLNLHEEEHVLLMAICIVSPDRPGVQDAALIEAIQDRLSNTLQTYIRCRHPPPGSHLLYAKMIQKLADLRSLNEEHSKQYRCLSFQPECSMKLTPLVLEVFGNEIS
Summary of the method: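 Antagonist-mode beta-lactamase reporter assay: HEK293T VDR-UAS-bla cells were exposed to titrated compound alongside 1-alpha,25-dihydroxyvitamin D3 at 3 nM final for 16 h. Values were normalized to the 50 nM agonist control and DMSO basal, with IC50 and efficacy from Hill equation fits.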

[6] = molecular target: Vitamin D3 receptor (Homo sapiens) (UniProt P11473); test: qHTS assay for small molecule agonists of vitamin D receptor signaling (AID 588543);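 also: 0% = DMSO basal and 100% = reference agonist control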
Summary of the method: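 Reporter cells (HEK293T, VDR-UAS-bla) were seeded in medium with 2% charcoal-stripped serum and incubated 5 h, then compounds in concentration series were added for 16 h at 37 °C. Stimulation was scaled between DMSO basal and 50 nM 1α,25-dihydroxyvitamin D3.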

[7] = molecular target: Estrogen receptor (Homo sapiens) (UniProt P03372); test: qHTS assay for small molecule antagonists of estrogen receptor alpha signaling (AID 588513; active = well fitted curve in the direction sought with a large enough effect in the signal ratio, with a control signal flat, not every such curve was filed as active; the % refers to the signal ratio; also: % is scaled to controls: 0 for no effect and ±100 for the full control effect)
Chain of Estrogen receptor (Homo sapiens) (P03372 whole entry, looked up): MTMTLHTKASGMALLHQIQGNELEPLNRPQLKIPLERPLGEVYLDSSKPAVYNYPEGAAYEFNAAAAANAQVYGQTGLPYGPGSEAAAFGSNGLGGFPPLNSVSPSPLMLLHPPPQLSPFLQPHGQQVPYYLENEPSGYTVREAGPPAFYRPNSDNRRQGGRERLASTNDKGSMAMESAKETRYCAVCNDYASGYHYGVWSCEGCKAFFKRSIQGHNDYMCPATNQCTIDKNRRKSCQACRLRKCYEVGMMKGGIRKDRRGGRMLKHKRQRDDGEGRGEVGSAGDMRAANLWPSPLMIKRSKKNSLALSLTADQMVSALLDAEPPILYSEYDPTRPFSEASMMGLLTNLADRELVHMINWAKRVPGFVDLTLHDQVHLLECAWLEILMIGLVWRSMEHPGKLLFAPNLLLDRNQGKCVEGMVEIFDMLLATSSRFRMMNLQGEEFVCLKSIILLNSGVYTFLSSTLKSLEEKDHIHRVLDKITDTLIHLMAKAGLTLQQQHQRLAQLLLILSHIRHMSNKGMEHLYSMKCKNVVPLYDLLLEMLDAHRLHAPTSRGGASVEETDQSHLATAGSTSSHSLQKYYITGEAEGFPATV
Summary of the method: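 Fluorescence from CCF4 substrate after 2 h at room temperature gave reporter activity; cells had been exposed to compound and 0.5nM 17-beta-estradiol for 18 h at 37 C. Hill-equation fitting yielded IC50 and maximal response.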

[8] = molecular target: Estrogen receptor (Homo sapiens) (UniProt P03372); test: qHTS assay for small molecule agonists of estrogen receptor alpha signaling (AID 588514);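 also: 0% = vehicle only and 100% = reference agonist; nearly all actives have a fitted effect of over 70% in size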
Summary of the method: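 ER-alpha-UAS-bla GripTite HEK293 cells, 5000/well in 2% charcoal/dextran-stripped FBS medium, treated with compound titrations 18 h at 37 C. CCF4 beta-lactamase read by fluorescence after 2 h RT; normalised to 20 nM 17-beta-estradiol (100%) and DMSO (0%), Hill fit for EC50 and efficacy.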

[9] = qHTS assay for small molecule antagonists of peroxisome proliferator-activated receptor delta signaling (AID 588535; active = well fitted inhibition curve with a large enough effect in the signal ratio, with a control signal flat, not every such curve was filed as active; the % refers to the signal ratio;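 as to max response: cells co-treated with a PPAR-delta agonist as stimulator during compound exposure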); conditions: HEK293T PPARd-UAS-bla, beta-lactamase FRET ratio, 18 h; 460 nm channel
Summary of the method: (§1)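 HEK293T PPAR-delta-UAS-bla cells, 4000/well, 2% charcoal/dextran FBS; 5 h 37 C; cpd titration; 18 h 37 C; CCF4 2 h RT; FI 460/530 nm; Hill fit → IC50, efficacy.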

[10] = molecular target: Peroxisome proliferator-activated receptor delta (Homo sapiens) (UniProt Q03181); test: as above
Chain of Peroxisome proliferator-activated receptor delta (Homo sapiens) (Q03181 whole entry, looked up): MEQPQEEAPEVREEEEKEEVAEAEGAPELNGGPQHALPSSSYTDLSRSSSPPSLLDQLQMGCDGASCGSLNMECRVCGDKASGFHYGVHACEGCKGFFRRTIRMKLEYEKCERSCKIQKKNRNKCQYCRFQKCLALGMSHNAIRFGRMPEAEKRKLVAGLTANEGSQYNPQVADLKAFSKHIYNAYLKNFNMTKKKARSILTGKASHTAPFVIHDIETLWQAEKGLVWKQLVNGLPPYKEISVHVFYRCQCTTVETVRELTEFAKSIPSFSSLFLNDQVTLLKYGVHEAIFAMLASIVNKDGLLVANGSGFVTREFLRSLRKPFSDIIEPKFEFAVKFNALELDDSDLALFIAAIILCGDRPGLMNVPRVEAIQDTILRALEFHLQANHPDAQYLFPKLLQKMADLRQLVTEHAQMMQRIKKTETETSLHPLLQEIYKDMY
Summary of the method: as §1

[11] = molecular target: Peroxisome proliferator-activated receptor gamma (Homo sapiens) (UniProt P37231); test: qHTS assay for small molecule agonists of peroxisome proliferator-activated receptor gamma signaling (AID 588536; active = well fitted curve in the direction sought with a large enough effect in the signal ratio, with a control signal flat, not every such curve was filed as active; the % refers to the signal ratio;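 also: 0% = DMSO basal wells and 100% = rosiglitazone at 2 µM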)
Chain of Peroxisome proliferator-activated receptor gamma (Homo sapiens) (P37231 whole entry, looked up): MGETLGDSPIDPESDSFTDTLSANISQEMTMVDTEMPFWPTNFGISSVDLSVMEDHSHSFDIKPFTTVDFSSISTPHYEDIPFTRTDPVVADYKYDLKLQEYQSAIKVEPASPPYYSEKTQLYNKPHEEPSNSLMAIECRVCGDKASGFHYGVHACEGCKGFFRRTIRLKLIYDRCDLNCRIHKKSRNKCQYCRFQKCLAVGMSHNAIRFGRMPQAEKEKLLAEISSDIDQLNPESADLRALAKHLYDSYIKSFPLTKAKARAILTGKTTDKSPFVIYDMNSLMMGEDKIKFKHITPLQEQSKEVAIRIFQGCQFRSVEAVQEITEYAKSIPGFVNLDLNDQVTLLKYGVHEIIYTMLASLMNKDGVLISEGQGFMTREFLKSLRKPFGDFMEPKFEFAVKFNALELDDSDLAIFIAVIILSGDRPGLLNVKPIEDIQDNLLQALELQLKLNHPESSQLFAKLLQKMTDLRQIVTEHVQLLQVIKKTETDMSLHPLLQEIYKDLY
Summary of the method: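 Ratiometric blue/green fluorescence (405 nm excitation; 460 and 530 nm emission) from CCF4-loaded HEK293 reporter cells serves as signal. Exposure to test compounds lasts 16 h at 37 C in medium containing 1% charcoal/dextran-treated serum.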

[12] = molecular target: Peroxisome proliferator-activated receptor gamma (Homo sapiens) (UniProt P37231); test: qHTS assay for small molecule antagonists of peroxisome proliferator-activated receptor gamma signaling (AID 588537; active = well fitted inhibition curve with a large enough effect in the signal ratio, with a control signal flat, not every such curve was filed as active; the % refers to the signal ratio;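 also: reporter cells co-stimulated with 50 nM rosiglitazone agonist during compound treatment; % of control where 0% means no effect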)
Summary of the method: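 Antagonist mode, beta-lactamase reporter in HEK293; charcoal/dextran FBS 1%; 3000 cells/well, 37 C 6-6.5 h; cpd titration + rosiglitazone 50 nM final, 16 h 37 C; CCF4, 2 h RT; 460/530 nm; Hill fit → IC50, efficacy.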

Cc1cc(CC(=O)O)n(C)c1C(=O)c1ccc(Cl)cc1
inactive: Potency [1] | outcome [2] | activation [3] -2.23% | outcome [4] | outcome [5] | outcome [6]

COc1ccccc1O
inactive: Potency [1] | outcome [7] | outcome [8] | outcome [2] | activation [3] 0.59% and 4.92% and -0.396% | outcome [4] | outcome [10] | outcome [11] | outcome [12] | outcome [5] | outcome [6]
-6.63% and -4.79%: max response [9]

Oc1ccc(C(O)CNCCCCCCNCC(O)c2ccc(O)c(O)c2)cc1O (centres undefined)
inactive: Potency [1]

CC(O)CN(CCN(CC(C)O)CC(C)O)CC(C)O (centres undefined)
30%: max response [9]
inactive: Potency [1] | outcome [2] | activation [3] -7.72% | outcome [4] | outcome [10] | outcome [11] | outcome [12] | outcome [5] | outcome [6]
